Compounds with a hit are over-represented: about 3.2% of the library has one in this group of screens.
DENV2 CPE – inhibitors of DENV2 cytopathic effect, primary screen, cell-based, plate reader, single concentration | DENV2-infected cells, cytopathic effect rescue | CPE inhibition, % at 9.99 µM | hit rate 1.7% among 350,000; in the data active = CPE inhibition above about 20%, passing the limit was not always enough; inconclusive = no clear call, values can overlap the other calls; tested in BHK-21 cells;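 also: 0% = median of neutral control wells and 100% = median of positive control wells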
ERAP1 inh – human ERAP1 aminopeptidase inhibitors, primary screen, biochemical, single point, plate reader | Endoplasmic reticulum aminopeptidase 1 (Homo sapiens), Q9NZ08 | recombinant ERAP1, Leu-AMC fluorescence, 60 min | inhibition, % at 10.7 µM | hit rate 0.15% among 340,000;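 active = mean replicate inhibition of at least 30%, or all replicates individually reaching that 30% level; inactive = mean below 30% and not every replicate reaching it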;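 also: 0% = neutral control wells and 100% = L-leucinethiol positive control wells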
Target sequence (Q9NZ08 whole entry, looked up): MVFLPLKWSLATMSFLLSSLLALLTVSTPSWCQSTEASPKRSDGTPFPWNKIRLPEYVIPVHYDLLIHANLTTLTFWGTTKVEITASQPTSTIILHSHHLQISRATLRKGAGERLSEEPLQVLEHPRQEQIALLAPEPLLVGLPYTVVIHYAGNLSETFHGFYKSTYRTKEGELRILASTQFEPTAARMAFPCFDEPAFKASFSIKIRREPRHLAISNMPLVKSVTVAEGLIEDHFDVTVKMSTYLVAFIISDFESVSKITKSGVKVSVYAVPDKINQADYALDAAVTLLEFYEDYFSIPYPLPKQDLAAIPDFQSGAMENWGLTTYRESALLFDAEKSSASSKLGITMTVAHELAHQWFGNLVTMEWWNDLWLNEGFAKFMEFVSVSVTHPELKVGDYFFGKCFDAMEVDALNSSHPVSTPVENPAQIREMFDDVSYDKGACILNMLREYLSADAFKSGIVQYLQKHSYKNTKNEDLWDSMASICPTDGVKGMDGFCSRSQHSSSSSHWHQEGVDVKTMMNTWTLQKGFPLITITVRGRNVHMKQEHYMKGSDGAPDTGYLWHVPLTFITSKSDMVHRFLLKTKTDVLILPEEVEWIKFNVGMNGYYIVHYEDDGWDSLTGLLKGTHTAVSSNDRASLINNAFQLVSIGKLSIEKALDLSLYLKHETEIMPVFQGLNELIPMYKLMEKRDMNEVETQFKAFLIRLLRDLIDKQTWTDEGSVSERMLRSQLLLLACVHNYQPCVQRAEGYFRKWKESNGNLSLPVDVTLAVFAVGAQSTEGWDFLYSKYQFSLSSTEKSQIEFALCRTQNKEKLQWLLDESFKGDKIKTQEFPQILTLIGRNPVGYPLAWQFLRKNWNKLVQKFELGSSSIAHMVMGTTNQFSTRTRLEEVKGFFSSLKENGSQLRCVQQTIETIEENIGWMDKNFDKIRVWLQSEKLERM
CaV13 FRET inh – Primary screen for inhibitors of IQ motif and Ca2+-dependent inactivation inhibitor domain binding in CACNA1D, Förster resonance energy transfer in living cells, …; hit rate 0.098% among 340,000; HEK cells, CFP/YFP FRET ICDI-IQ, plate reader, 10 min; percent FRET-ratio fall versus neutral wells; inhibition, % at 12.3 µM;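 active = mean replicate inhibition of at least 30% and at least 1% of replicates passing that level; inconclusive = only one of the two criteria is met; inactive = neither criterion is met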;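 also: 0% = median of the neutral control wells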
PGC1a acetyl inh – inhibitors of PGC1a acetylation signal, primary screen, cell-based, U2OS, AlphaScreen, inhibitor mode. AlphaScreen anti-acetyl-lysine; with virally co-expressed GCN5 acetyltransferase. inhibition, % at 15.6 µM. hit rate 0.17% among 350,000;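 active = every replicate shows inhibition of at least 40%; inconclusive = mean inhibition at least 40% but some replicate below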;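 also: 0% = neutral control wells and 100% = positive control wells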
rRNA inh HTS – reduced GFP signal of wild-type E. coli, primary screen, bacterial rRNA inhibitor project, GFP/RFP fluorescence, OD600, single point; E. coli WT GFP vs humanized-ribosome RFP mutants, 24 h; stronger effect = lower value; DMSO median 0, no signal -100; GFP signal change (wild-type ribosome), % (no concentration beside the values); hit rate 1.6% among 350,000; AID 720706, 2013;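 active = significant combined selectivity score with lowered wild-type GFP, culture density cut under 30%, mutant RFP and density less affected; inactive = any of these conditions unmet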
GSIS activator – GLuc luminescence reporter in INS-1E cells, primary screen for activators of glucose-dependent secretion of insulin. INS-1E GLuc reporter insulin secretion, 2-3 h. activation, % at 16.6 µM. hit rate 0.61% among 370,000. AID 743287, 2014;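 active = lowest replicate activation of at least 40%, so every replicate reaches that level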;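 also: 0% = median of neutral control wells and 100% = median of IBMX positive control wells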
Active calls of the source: *.

For COc1ccccc1-c1ccc([C@H]2[C@H](CO)N3CCCCN(C(=O)NC4CCCC4)C[C@@H]23)cc1 the results were DENV2 CPE -1.1, ERAP1 inh 1.1, PGC1a acetyl inh -7.7, rRNA inh HTS -0.5 and GSIS activator -22.8.
For O=C(Nc1ccc(OC(F)F)c(Cl)c1)c1cccc(OC(F)F)c1 the results were PGC1a acetyl inh -3.5.
For Cc1ccc(S(=O)(=O)N(C)C[C@H]2OCCCC[C@H](C)Oc3ccc(NC(=O)CCCN(C)C)cc3C(=O)N([C@@H](C)CO)C[C@H]2C)cc1 the results were DENV2 CPE -6.0, ERAP1 inh -3.9, PGC1a acetyl inh 1.6, rRNA inh HTS -1.9 and GSIS activator 16.5.
COc1cccc(-c2ccc3n(c2=O)C[C@H]2[C@H](CO)[C@@H](C(=O)NCC4CC4)N(C)[C@@H]32)c1 was read as DENV2 CPE -4.0, rRNA inh HTS -2.3 and GSIS activator 10.9.
`O=C(/C=C/c1ccc([N+](=O)[O-])cc1)c1ccccc(=O)c1O` gave DENV2 CPE inconclusive, ERAP1 inh 4.7, CaV13 FRET inh -6.3, PGC1a acetyl inh -7.1, rRNA inh HTS -14.2* and GSIS activator -16.7.
C=CCC(NC(=O)c1ccc(C#N)cc1)C(=O)NCCC (stereo not given) was read as DENV2 CPE 48.8*, CaV13 FRET inh -10.1, rRNA inh HTS 4.5 and GSIS activator 9.2.
Screening C[C@@H]1CN([C@H](C)CO)C(=O)c2cccc(NS(=O)(=O)c3cn(C)cn3)c2O[C@H]1CN(C)C(=O)Nc1ccc2c(c1)OCO2 returned DENV2 CPE 72.4*, ERAP1 inh -0.7, PGC1a acetyl inh 10.1, rRNA inh HTS 3.1 and GSIS activator 11.2.
For C[C@@H]1CN([C@H](C)CO)C(=O)c2cccc(NS(=O)(=O)c3cn(C)cn3)c2O[C@@H]1CN(C)S(=O)(=O)c1cccs1 the results were DENV2 CPE -6.5, ERAP1 inh 1.8, PGC1a acetyl inh -1.5, rRNA inh HTS -1.5 and GSIS activator 34.5.
For N#C[C@@H]1N[C@@H](CO)[C@H]1c1ccc(C#CC2CCCC2)cc1 the results were DENV2 CPE 20.6*, ERAP1 inh 2.0, PGC1a acetyl inh -17.3, rRNA inh HTS -0.4 and GSIS activator 3.8.
Screening CC(C)(O)/C=C/C[C@](C)(O)C1CC[C@]2(C)C1[C@H](O[C@H]1O[C@@H](CO)[C@H](O)[C@@H](O)[C@@H]1O)CC1[C@@]3(C)CC[C@H](O)C(C)(C)C3[C@@H](O)C[C@]12C (stereo not given in full) returned DENV2 CPE 42.1*, CaV13 FRET inh -8.9, rRNA inh HTS 11.5 and GSIS activator 16.7.
`O=S(=O)(N[C@H]1CC[C@@H](CCn2cc(C3(O)CCCC3)nn2)O[C@@H]1CO)c1ccc(Cl)cc1` gave DENV2 CPE -1.8, ERAP1 inh 0.3, PGC1a acetyl inh -1.9, rRNA inh HTS -3.2 and GSIS activator 15.8.
For O=C(N[C@@H]1CC[C@H](CCNS(=O)(=O)c2ccc(F)cc2)O[C@@H]1CO)C1CCCC1 the results were DENV2 CPE -6.5, ERAP1 inh -1.1, PGC1a acetyl inh 1.3, rRNA inh HTS -1.7 and GSIS activator -5.5.
`NC(=O)CC(NC(=O)c1ccccc1)c1ccc(NCCc2cccc(F)c2)c([N+](=O)[O-])c1` (stereo not given) gave DENV2 CPE 39.1*, ERAP1 inh -4.2, CaV13 FRET inh -9.0, rRNA inh HTS 14.3 and GSIS activator 2.7.
COc1cccc(C(C(=O)NCc2ccccc2)N2CCN(C(=O)C3CCCO3)CC2)c1OC (stereo not given) was read as DENV2 CPE 1.6, ERAP1 inh -0.1, CaV13 FRET inh -15.7 and GSIS activator 43.0*.
Screening Cc1cccc(NC(=S)NCCSc2ccc(Cl)cc2)c1 returned DENV2 CPE 1.6, ERAP1 inh -4.1, CaV13 FRET inh 3.1, PGC1a acetyl inh 7.2, rRNA inh HTS -36.8* and GSIS activator -52.3.
`COc1ccc(S(=O)(=O)N(C)C[C@H]2Oc3ccc(NC(=O)Nc4c(C)noc4C)cc3C(=O)N([C@@H](C)CO)C[C@H]2C)cc1` gave DENV2 CPE 2.5, ERAP1 inh 1.0, PGC1a acetyl inh -2.2, rRNA inh HTS -3.1 and GSIS activator -2.2.
`Cc1cccc(CCN2CCN=C2Nc2ccccc2)c1` gave DENV2 CPE -3.8, ERAP1 inh -5.0, CaV13 FRET inh -4.8, rRNA inh HTS 13.9 and GSIS activator 10.9.
Screening Cc1ccc(-n2c(=O)c3c4c(sc3n3c(=S)[nH]nc23)CCC4)cc1 returned DENV2 CPE -3.9, ERAP1 inh 0.2, CaV13 FRET inh -19.8 and PGC1a acetyl inh -25.0.
For Cc1nnc(SCC(=O)N2CCC(c3noc4ccc(F)cc34)CC2)s1 the results were DENV2 CPE 0.1, ERAP1 inh 2.1, CaV13 FRET inh -6.5, PGC1a acetyl inh 57.5*, rRNA inh HTS -15.9 and GSIS activator 6.7.
For O=C(NCCCCc1ccccc1)c1ccccc1Br the results were DENV2 CPE 2.0, ERAP1 inh -2.2, CaV13 FRET inh -4.8, PGC1a acetyl inh -6.8, rRNA inh HTS -36.2* and GSIS activator 14.3.
`CN(C)CCCN(C(=O)c1ccc(S(=O)(=O)N(C)Cc2ccccc2)cc1)c1nc2c(F)cccc2s1` gave DENV2 CPE 15.4, ERAP1 inh 4.7, CaV13 FRET inh -2.5, PGC1a acetyl inh -7.5, rRNA inh HTS -32.9* and GSIS activator -18.8.
`Cc1ccc(NC(=O)CN(C)CC(=O)Nc2ccc(N3CCOCC3)cc2)cc1F` gave ERAP1 inh 1.4, CaV13 FRET inh -6.3, rRNA inh HTS -21.4* and GSIS activator -22.1.
`C[C@@H]1CN([C@H](C)CO)C(=O)c2cc(NS(=O)(=O)c3cccs3)ccc2O[C@@H](C)CCCCO[C@@H]1CN(C)Cc1ccc2c(c1)OCO2` gave DENV2 CPE -14.0, PGC1a acetyl inh -6.5, rRNA inh HTS -5.2 and GSIS activator -22.5.
Screening C[C@@H]1CN([C@@H](C)CO)C(=O)c2cc(N(C)C)ccc2O[C@H]1CN(C)Cc1ccccc1 returned DENV2 CPE inconclusive, ERAP1 inh 0.6, PGC1a acetyl inh -7.1, rRNA inh HTS 2.4 and GSIS activator 16.9.
Screening COc1ccc(CC(=O)N/N=C(\C)c2cccnc2)cc1OC returned DENV2 CPE -6.9, ERAP1 inh 3.4, rRNA inh HTS 2.2 and GSIS activator 12.5.
`COc1ccc(C(=O)NCCNc2nc3c(C)cccc3cc2C#N)cc1` gave DENV2 CPE 2.7, ERAP1 inh 10.6, CaV13 FRET inh -15.2, PGC1a acetyl inh 9.0, rRNA inh HTS 2.5 and GSIS activator 1.0.
For CO[C@@H]1CN(C)C(=O)c2cc(NC(C)=O)ccc2OC[C@H](C)N(Cc2cncnc2)C[C@H]1C the results were DENV2 CPE 0.3, ERAP1 inh -1.3, PGC1a acetyl inh 2.7, rRNA inh HTS 1.9 and GSIS activator 6.0.
`CNC[C@@H]1Oc2ncc(-c3ccc(OC)cc3)cc2C(=O)N([C@H](C)CO)C[C@H]1C` gave PGC1a acetyl inh 3.8, rRNA inh HTS -1.4 and GSIS activator 14.0.
`O=S(=O)(c1ccc(F)cc1)N1CC[C@@H]2[C@H]1c1cc(-c3ccc(F)cc3)ccc1N[C@@H]2CO` gave DENV2 CPE 86.4*, PGC1a acetyl inh 0.6, rRNA inh HTS -10.4 and GSIS activator -5.6.

Compound activity: PubChem, Broad Institute
